Results: the supplement of paper PMC6555819

Legend:
Experiment in all cases: PBM binding z-score (relative to random genomic background probes); higher = stronger binding; sequences stand for … in GC…GCGATTGACAGCGTAGAATGAAGG
[1] = tested on: FXR:RXRa (NR concentration 270 nM, RXRa partner concentration 90 nM)
Outline: (§1)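 Scanned fluorescence from custom Agilent 4×180K protein-binding microarrays was regression-normalized. Binding z-scores use random background probes as reference. Ligand-free nuclear receptor dimers were incubated on the arrays for 1 h and detected with antibodies against each partner (one per run).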

[2] = tested on: LXRa:RXRa (NR concentration 270 nM, RXRa partner concentration 90 nM)
Outline: as §1

[3] = tested on: LXRa homodimer (NR concentration 270 nM)
Outline: as §1

[4] = tested on: LXRb:RXRa (NR concentration 270 nM, RXRa partner concentration 90 nM)
Outline: as §1

[5] = tested on: LXRb homodimer (NR concentration 270 nM)
Outline: as §1

[6] = tested on: PPARa:RXRa (NR concentration 270 nM, RXRa partner concentration 90 nM)
Outline: as §1

[7] = tested on: PPARg:RXRa (NR concentration 180 nM, RXRa partner concentration 90 nM)
Outline: as §1

[8] = tested on: PPARg:RXRa 270nM:90nM, anti-RXR (NR concentration 270 nM, RXRa partner concentration 90 nM)
Outline: as §1

[9] = tested on: PPARg:RXRa 30nM:10nM, anti-RXR (NR concentration 30 nM, RXRa partner concentration 10 nM)
Outline: as §1

[10] = tested on: PPARg:RXRa 90nM:30nM, anti-RXR (NR concentration 90 nM, RXRa partner concentration 30 nM)
Outline: as §1

Sequence | PBM binding z-score [1] | PBM binding z-score [2] | PBM binding z-score [3] | PBM binding z-score [4] | PBM binding z-score [5] | PBM binding z-score [6] | PBM binding z-score [7] | PBM binding z-score [8] | PBM binding z-score [9] | PBM binding z-score [10]
ACTGACAGGTGAGTGAAGGTAACTCAGCTGGACG | 0.406 | 0.0865 | -0.418 | -0.453 | -0.767 | 0.153 | 0.398 | 0.0745 | -0.305 | -0.0738
CCTGCTAGGTCCTGGTCAGCTAATCTACAGTATG | -0.334 | -0.452 | -0.575 | -0.318 | -1.07 | -0.283 | -0.294 | -0.442 | -0.574 | -0.403
CAAACTAGGTCACAGAGGCCAAAGTCCGTGCGTA | 4.93 | 3.79 | 1.02 | 2.66 | 0.0915 | 5.36 | 8.81 | 7.33 | 5.35 | 7.09
CCTACTGGGCCAAAGGTCATTCATTCCAATGCTC | 4.99 | 5.4 | 5.18 | 5.18 | 1.33 | 6.7 | 12.2 | 10.6 | 10.6 | 11.8
CGTCCAAGGTCCTAGGAGGTCAGTGAAGACAGAT | 1.97 | 1.66 | 0.256 | 1.71 | -0.518 | 2.44 | 0.157 | 0.654 | -0.57 | 0.21
ATATGTAGGTTATCGGGTTATTCAGTTTGCGCAT | 1.49 | 1.81 | 1.11 | 2.23 | 1.29 | 3.81 | 6.03 | 4.99 | 2.41 | 4.37
CGAACTAGGTGAGAACAGGACAGTGAAGGATGAT | -0.071 | -0.292 | -0.107 | -0.534 | -0.796 | 1.57 | 2.76 | 2.11 | 0.836 | 1.12
ATCGCTAGGTAAAAGTTCAGTGAATCCCGAGGAT | 0.352 | 1.06 | 0.677 | 0.618 | -0.3 | 2.84 | 4.94 | 5.9 | 5.05 | 6.23
CCTTACCGGTCACTGACAGGTTATAGCATTTGGA | 1.09 | 1.89 | 1.73 | 1.31 | 0.619 | 1.49 | 0.664 | 0.675 | 0.114 | 0.418
ACTATTAGTTGACTTAGGGCATCCGATACGACGC | -0.0291 | 0.0994 | 0.216 | -0.154 | 0.3 | -0.203 | 0.827 | 0.149 | 0.353 | 0.396
CCAGCCAGGTGAAAGGTAACTCAGTCTGGTACGC | 0.269 | 0.156 | -0.445 | 0.354 | -1.15 | 3.65 | 6.97 | 6.34 | 5.76 | 7.61
GCAACGAGGGCAAGTTGATAGCAGAGTTTGATGG | 0.996 | 0.513 | -0.434 | 0.332 | -0.572 | 1.49 | 0.841 | 1 | 0.0166 | 0.481
GCTGCTAGGTCAACTTATGGTCAGCTAAAGCTCG | 4.49 | 2.98 | 0.539 | 2.52 | 0.4 | 3.87 | 2.95 | 3.14 | 0.913 | 2.31
TCTAGTAGATCAGCAGGTTAAGAAAGCTGGCCAA | 0.258 | 0.127 | -0.552 | 0.373 | -0.762 | 0.734 | -0.257 | 1.37 | 2.66 | 2.06
CCTAGTTGGTCAGGAGGTCACACGCCGGATATGA | 3.62 | 3.32 | 1.92 | 3.15 | 0.554 | 4.05 | 3.59 | 3.92 | 1.69 | 2.84
GCGAATGGGGCAAAGCAGGTTACCATAAGGTTGG | 0.135 | 0.262 | -0.483 | 0.474 | -0.239 | 1.31 | 0.647 | 0.187 | -0.478 | -0.292
AGAACGAGGGCAATAAGTTGATAGCACGGGTGGC | 0.456 | 0.268 | -0.278 | -0.143 | -0.518 | 1.24 | 1.44 | 0.893 | 0.0758 | 0.217
TCTCGTAGATCAAGCAGGTTAAGAAAGCCTGAGT | -0.462 | -0.196 | -0.257 | -0.0905 | -1.19 | 0.4 | -0.54 | 0.861 | 2.47 | 1.83
CTCGAAGGGTCGTGCTCAGGTGAGTATACCAAAC | 2.01 | 1.45 | -0.37 | 1.52 | -0.487 | 2.89 | 0.441 | 1.12 | -0.0599 | 0.72

Sequence | PBM binding z-score [1] | PBM binding z-score [2] | PBM binding z-score [3] | PBM binding z-score [4] | PBM binding z-score [5] | PBM binding z-score [6] | PBM binding z-score [7] | PBM binding z-score [8] | PBM binding z-score [9] | PBM binding z-score [10]
CTTCGGAGGACAACAGGAGGTCAGAGCTGCCAGA | 1.34 | 2.65 | 2.21 | 1.45 | -0.45 | 2.23 | 0.516 | 0.602 | -0.765 | 0.051
CGTCCTAGGTCAAAGGTCAGTGAAGAGATGACGG | 7.08 | 5.88 | 2.24 | 5.52 | 0.881 | 6.8 | 11 | 9.26 | 9.03 | 10.2
CCAGACGGGTGAAAGGTAACTCAGTCTGGTACGC | 0.176 | 0.178 | -0.5 | 0.239 | -0.986 | 2.87 | 4.88 | 5.6 | 3.4 | 5.98
CCGACTGGGGCAGAAAGGTTGCCATACCATCCGG | -0.157 | -0.408 | -0.611 | -0.446 | -1.22 | 0.46 | 0.735 | 1.19 | -0.155 | 0.7
CCGACTGGGGCAGAGAGGTTACCATACCATCCGG | -0.137 | 0.273 | -0.349 | 0.271 | -1.44 | 1.48 | 1.35 | 1.6 | -0.221 | 0.899
AACTCTAGGTAACCAAGTTCAGTGAATGCCGAAC | 0.211 | 0.537 | 0.474 | 0.24 | 0.213 | 0.878 | 0.528 | 0.367 | -0.222 | 0.0109
AGAATGAGGTTTTACGTAGATCAGGGAAGAAAGT | -0.139 | -0.0557 | -0.184 | -0.13 | -0.304 | -0.000129 | 0.251 | -0.0665 | 0.263 | 0.297
TCGGCTAGGTCAGTTGGTCAGCTAACGAGCTGCC | 1.1 | 0.58 | -0.132 | 0.27 | -0.753 | 1.48 | 0.0282 | 1.28 | 0.913 | 1.11
TATAGCAGGCCAGAGGGTCACTCAAGAGGTACGG | 1.02 | 1.2 | -0.173 | 1.21 | -0.338 | 2.59 | 2.56 | 3.15 | 1.56 | 3.12
CGAACTAGGTCAAGGTCAGTGAATCTCCGCACGC | 4.73 | 3.81 | 1.23 | 2.95 | 0.0681 | 5.17 | 8.71 | 6.93 | 4.44 | 7.24
TCATATAGGTAAAGGGTGAAAGTCGGTGTGGTAA | 1.34 | 1.71 | 0.489 | 1.71 | 0.233 | 4.48 | 7.16 | 7.21 | 7.16 | 7.63
CGAACGAGGGCATGGGTTGATAGCAAATGCCGAT | 0.548 | 0.397 | -0.228 | 0.329 | -0.69 | 2.01 | 3.1 | 3.6 | 1.43 | 3.25
CCTACTGGGCCATCAGGTCATTGCTATCAACGTT | 1.55 | 1.63 | 1.36 | 1.64 | -0.479 | 2.83 | 2.62 | 3.75 | 1.26 | 2.92
ACAGACAGGTGATGAAGGGAACTCAGGCTATCAT | -0.0225 | -0.0438 | -0.158 | -0.298 | -0.495 | -0.115 | 0.754 | 0.00384 | 0.0362 | -0.027
TCATATAGATAAAAGGTGAAAGTCGGTGTGGTAA | 1.52 | 1.57 | 0.231 | 1.67 | -0.152 | 3.28 | 3.63 | 5.16 | 5.42 | 5.56
ATCTCTAGGTAAGACTCAGTTCAGTGGAGAACGC | 0.367 | 0.505 | 0.914 | 0.328 | 0.692 | 0.228 | 0.00731 | 0.28 | 0.129 | 0.315
CGAACTAGGTCATCCATGACAGTGAATACATTGA | 3.96 | 2.2 | 0.578 | 2.07 | 0.325 | 5.09 | 7.88 | 6.33 | 4.18 | 5.8
CTACCAAGGTGAACAAGGGCGTTGATTACTATTC | 0.636 | 0.274 | -0.543 | 0.44 | -0.701 | 1.39 | 0.678 | 0.967 | -0.0752 | 0.624
